Unmarked numbers belong to inactive results. Inconclusive results are not listed. The source made the active and inactive calls. Unless noted, calls come from the whole dose curve; as a rule, active = well fitted curve in the direction sought with a large enough effect; inconclusive = small, poorly fitted or top-dose-only effect, or another doubt; inactive = no such curve, though single readings can be large; an effect the other way counts as inactive or inconclusive.

Glutathione peroxidase 1 (Homo sapiens), sequence (P07203 whole entry, looked up): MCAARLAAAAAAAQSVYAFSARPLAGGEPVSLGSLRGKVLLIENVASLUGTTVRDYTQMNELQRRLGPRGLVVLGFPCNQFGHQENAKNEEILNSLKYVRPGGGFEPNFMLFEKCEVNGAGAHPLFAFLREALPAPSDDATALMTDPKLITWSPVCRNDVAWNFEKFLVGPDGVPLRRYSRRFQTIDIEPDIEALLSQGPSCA

Tested on in one assay: not listed separately
Put plainly: NCATS anti-infectives library activity on the primary C. elegans qHTS viability assay (AID 1745855; calls by dose curve). Conditions: C. elegans worm area imaging, day 7; series mostly up to 41.8 µM; activity change, negative = inhibition: at the top concentration; outcome: at the top concentration. The essentials:
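GFP read-out by 488 nm laser cytometry at day 0, 3 and 7, gated on object perimeter, area and peak intensity, scored viability of PE254-GFP-FLuc worms exposed to compound in S medium with bacterial capsules at 21 °C.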
(In general: Quantitative high-throughput screening tests each substance at several concentrations.)
Consider `Cn1c(=O)cc(N2CCC[C@@H](N)C2)n(Cc2ccccc2C#N)c1=O`, for which the outcome was inactive.

Regarding `CCOC(=O)NCCCC(=O)NCCc1ccccc1`, the outcome was inactive.

For `O=c1cc(-c2ccc(O)c(-c3c(O)cc(O)c4c(=O)cc(-c5ccc(O)cc5)oc34)c2)oc2cc(O)cc(O)c12`, the molecule was classed as inactive.

Turning to `CC(=O)N[C@@H](CC(C)C)C(=O)N[C@@H](CC(C)C)C(=O)N[C@H](C=O)CCCN=C(N)N`, the outcome was inactive.

In the case of `CC(C)[C@H](NC(=O)OCc1ccccc1)C(=O)N[C@@H](C)C(=O)N[C@@H](CC(=O)O)C(=O)CF`, the outcome was inactive.

Take `CC1(C)CC[C@]2(C(=O)O)CC[C@]3(C)C(=CC[C@@H]4[C@@]5(C)CC[C@H](O)C(C)(C)[C@@H]5CC[C@]43C)[C@@H]2C1`: the outcome was inactive.

As for `C[C@H]1O[C@@H](O[C@H]2CC[C@@]3(C)C(CC[C@]4(C)[C@@H]3C=CC3=C5CC(C)(C)CC[C@]5(CO)[C@H](O)C[C@@]34C)[C@]2(C)CO)[C@H](O)[C@@H](O[C@@H]2O[C@H](CO)[C@@H](O)[C@H](O)[C@@H]2O)[C@H]1O` (some centres not stated), the outcome was inactive.

Tested on in the next assay: not listed separately
Put plainly: Viability counterscreen for antagonist of constitutive androstane receptor (CAR) against the NCATS DSHEA and TCM libraries (AID 1794837).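 Note: compound exposure lasted 24 h before viability reading; 0% is about no effect.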 Conditions: CAR reporter cell line viability counterscreen, qHTS; series mostly up to 40 µM; viability change, negative = cytotoxic: at the top concentration. The essentials: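 HepG2-CYP2B6-hCAR cells (2,500/well) were allowed to attach for 5 h, then exposed to compounds with 48 uM CITCO for 24 h at 37C. Viability was read by CellTiter-Fluor fluorescence after 1 h.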
A general note: The purpose of a counterscreen is to sort out artefacts and off-target activity.
Consider `O=C(/C=C/c1ccc(O)c2c1[C@H](C(=O)O)[C@@H](c1ccc(O)c(O)c1)O2)O[C@H](Cc1ccc(O)c(O)c1)C(=O)O`, for which the “viability change, negative = cytotoxic” value was 5.64%.

Consider `O=C(/C=C/c1ccc(O)c(O)c1)O[C@@H]1CC(O)(C(=O)O)C[C@@H](OC(=O)/C=C/c2ccc(O)c(O)c2)C1O` (some centres not stated), for which the “viability change, negative = cytotoxic” value is -11.6%.

With `COc1cc(-c2oc3cc(O)cc(O)c3c(=O)c2O)ccc1O`, the “viability change, negative = cytotoxic” value was -14.3%.

Regarding `O=C(/C=C/c1ccc(O)c(O)c1)O[C@H]1[C@H](O)C[C@](O)(C(=O)O)C[C@H]1OC(=O)/C=C/c1ccc(O)c(O)c1`, the “viability change, negative = cytotoxic” value was -7.17%.

With `O=c1c(O[C@@H]2O[C@H](CO)[C@H](O)[C@H](O)[C@H]2O)c(-c2ccc(O)c(O)c2)oc2cc(O)cc(O)c12`, the “viability change, negative = cytotoxic” value is -27%.

Tested on in a further assay: not listed separately
Put plainly: Viability counterscreen for agonist of constitutive androstane receptor (CAR) against the NCATS DSHEA and TCM libraries (AID 1794838). Note: 0% is about no effect. To be noted: HepG2 cell viability counterscreen, CAR agonist assay, co-treated with 0.75 µM CAR antagonist; series mostly up to 40 µM; activity change, negative = cytotoxicity: at the top concentration. The essentials: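 HepG2-CYP2B6-hCAR cells (2,500/well) attached 5 h, then got compounds plus 0.75 uM PK11195 final. After 24 h at 37C, viability read by CellTiter-Fluor fluorescence (Ex/Em 405/540 nm).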
Turning to `O=C(/C=C/c1ccc(O)c2c1[C@H](C(=O)O)[C@@H](c1ccc(O)c(O)c1)O2)O[C@H](Cc1ccc(O)c(O)c1)C(=O)O`, the “activity change, negative = cytotoxicity” value was 16.1%.

As for `O=C(/C=C/c1ccc(O)c(O)c1)O[C@@H]1CC(O)(C(=O)O)C[C@@H](OC(=O)/C=C/c2ccc(O)c(O)c2)C1O` (some centres not stated), the “activity change, negative = cytotoxicity” value is -0.45%.

With `COc1cc(-c2oc3cc(O)cc(O)c3c(=O)c2O)ccc1O`, the “activity change, negative = cytotoxicity” value is -20.9%.

As to `O=C(/C=C/c1ccc(O)c(O)c1)O[C@H]1[C@H](O)C[C@](O)(C(=O)O)C[C@H]1OC(=O)/C=C/c1ccc(O)c(O)c1`, the “activity change, negative = cytotoxicity” value was -9.42%.

As to `O=c1c(O[C@@H]2O[C@H](CO)[C@H](O)[C@H](O)[C@H]2O)c(-c2ccc(O)c(O)c2)oc2cc(O)cc(O)c12`, the “activity change, negative = cytotoxicity” value was -37.2%.

Tested on in a further assay: not listed separately
Put plainly: HepG2 viability counterscreen (readout 2: ATP content) against the NCATS DSHEA and TCM libraries (AID 1794840).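 Note: HepG2 cells exposed to substances for about 24 h; 0% is about no effect.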 Conditions: ATP content luminescence; series mostly up to 27.3 µM; activity change, negative = cytotoxic: at the top concentration. The essentials:
(§1)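 HepG2 cells (1,000 cells/well) attached ~4 h, then treated ~24 h at 37C with substances. Protease activity read by GF-AFC (25 uM final, 30 min, Ex/Em 380/510 nm); ATP content then by CellTiter-Glo luminescence.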
In the case of `O=C(/C=C/c1ccc(O)c2c1[C@H](C(=O)O)[C@@H](c1ccc(O)c(O)c1)O2)O[C@H](Cc1ccc(O)c(O)c1)C(=O)O`, the “activity change, negative = cytotoxic” value was -0.513%.

Regarding `O=C(/C=C/c1ccc(O)c(O)c1)O[C@@H]1CC(O)(C(=O)O)C[C@@H](OC(=O)/C=C/c2ccc(O)c(O)c2)C1O` (some centres not stated), the “activity change, negative = cytotoxic” value was 11.1%.

In the case of `COc1cc(-c2oc3cc(O)cc(O)c3c(=O)c2O)ccc1O`, the “activity change, negative = cytotoxic” value was 11.5%.

`O=c1c(O[C@@H]2O[C@H](CO)[C@H](O)[C@H](O)[C@H]2O)c(-c2ccc(O)c(O)c2)oc2cc(O)cc(O)c12`: the “activity change, negative = cytotoxic” value was 0.496%.

Tested on in another assay: not listed separately
Put plainly: HepG2 viability counterscreen (readout 1: protease activity) against the NCATS DSHEA and TCM libraries (AID 1794841).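 Note: cells exposed to compounds for about 24 h before the protease read; 0% is about no effect.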 Conditions: qHTS concentration series; series mostly up to 27.3 µM; activity change, negative = inhibition: at the top concentration. In outline: as §1
Turning to `O=C(/C=C/c1ccc(O)c(O)c1)O[C@@H]1CC(O)(C(=O)O)C[C@@H](OC(=O)/C=C/c2ccc(O)c(O)c2)C1O` (some centres not stated), the “activity change, negative = inhibition” value is -9.4%.

`COc1cc(-c2oc3cc(O)cc(O)c3c(=O)c2O)ccc1O`: the “activity change, negative = inhibition” value was 32.7%.

With `O=C(/C=C/c1ccc(O)c(O)c1)O[C@H]1[C@H](O)C[C@](O)(C(=O)O)C[C@H]1OC(=O)/C=C/c1ccc(O)c(O)c1`, the “activity change, negative = inhibition” value is 14.4%.

As for `O=c1c(O[C@@H]2O[C@H](CO)[C@H](O)[C@H](O)[C@H]2O)c(-c2ccc(O)c(O)c2)oc2cc(O)cc(O)c12`, the “activity change, negative = inhibition” value is 26.1%.

Another assay addresses Glutathione peroxidase 1 (Homo sapiens) (UniProt P07203). Description: Primary qHTS Assay for Inhibitors of Recombinant Selenoprotein Glutathione Peroxidase 1 (GPX1) (AID 1845191). For activity, negative = inhibition: % is set by controls: 0 for no effect and ±100 for the full control effect. Note: nearly all actives have a fitted effect of over 65% in size. To be noted: recombinant GPX1, GR-coupled NADPH fluorescence, 15 min; series mostly up to 48.8 µM; activity, negative = inhibition: at the top concentration; outcome: at the top concentration. The essentials: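 NADPH consumption tracked by fluorescence at 340/450 nm between t=0 and t=15 min, room temperature. Final mix: 10 nM GPX1, 100 nM glutathione reductase, 1 mM GSH, 0.5 mM NADPH, 0.5 mM cumene hydroperoxide, 0.01% BSA; 30 min compound–enzyme preincubation.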
Regarding `C=C[C@@H]1C[C@]1(NC(=O)[C@@H]1C[C@@H](Oc2ncc(OC)c3ccc(Cl)cc23)CN1C(=O)[C@@H](NC(=O)OC(C)(C)C)C(C)(C)C)C(=O)NS(=O)(=O)C1CC1`, the outcome was inactive.

In the case of `CC(C)c1nc(CN(C)C(=O)N[C@@H](CCN2CCOCC2)C(=O)N[C@H](CC[C@H](Cc2ccccc2)NC(=O)OCc2cncs2)Cc2ccccc2)cs1`, the “activity, negative = inhibition” value was -11.4%.

For the molecule `Cn1c(=O)cc(N2CCC[C@@H](N)C2)n(Cc2ccccc2C#N)c1=O`, the Potency result is “inactive”.

Consider `CC1(C)CC[C@]2(C(=O)O)CC[C@]3(C)C(=CC[C@@H]4[C@@]5(C)CC[C@H](O)C(C)(C)[C@@H]5CC[C@]43C)[C@@H]2C1`, for which the “outcome” value is “inactive [at 27.7 µM]”.

Another assay deals with Cytochrome P450 3A4 (Homo sapiens) (UniProt P08684). Description: qHTS for inhibitors of CYP3A4 against the NCATS DSHEA and TCM libraries (AID 1919971).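 For activity change, negative = inhibition: % is set by controls: 0 for no effect and ±100 for the full control effect; inhibition lowers luminescence from luciferin made by CYP3A4.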 Note: potency is the fitted concentration of half-maximal effect. Conditions: recombinant CYP3A4 enzyme activity, luminescence qHTS; series mostly up to 34.1 µM; activity change, negative = inhibition: at the top concentration. In outline: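 Concentration-response screening with isoform-matched pro-luciferin substrates. The CYP reaction was initiated by NADPH regenerating solution and ran 30-45 min in darkness at room temperature.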
Cytochrome P450 3A4 (Homo sapiens), sequence (P08684 whole entry, looked up, canonical isoform): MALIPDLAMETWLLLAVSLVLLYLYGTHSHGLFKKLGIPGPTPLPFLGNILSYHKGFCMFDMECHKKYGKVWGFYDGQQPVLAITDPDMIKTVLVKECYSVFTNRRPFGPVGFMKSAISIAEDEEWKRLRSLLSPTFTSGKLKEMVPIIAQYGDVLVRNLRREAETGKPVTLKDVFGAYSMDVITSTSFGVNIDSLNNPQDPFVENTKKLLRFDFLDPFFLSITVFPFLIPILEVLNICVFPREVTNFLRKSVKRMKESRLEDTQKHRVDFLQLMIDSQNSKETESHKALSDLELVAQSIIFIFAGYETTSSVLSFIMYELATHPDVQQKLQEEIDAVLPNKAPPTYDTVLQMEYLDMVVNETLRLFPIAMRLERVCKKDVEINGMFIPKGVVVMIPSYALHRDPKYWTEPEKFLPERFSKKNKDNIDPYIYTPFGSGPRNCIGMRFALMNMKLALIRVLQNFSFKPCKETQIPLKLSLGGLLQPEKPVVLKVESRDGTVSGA
For `O=C(/C=C/c1ccc(O)c(O)c1)O[C@@H]1CC(O)(C(=O)O)C[C@@H](OC(=O)/C=C/c2ccc(O)c(O)c2)C1O` (some centres not stated), the “activity change, negative = inhibition” value was -0.401%.

Take `COc1cc(-c2oc3cc(O)cc(O)c3c(=O)c2O)ccc1O`: the Potency is 11.2 µM (active).

As for `O=C(/C=C/c1ccc(O)c(O)c1)O[C@H]1[C@H](O)C[C@](O)(C(=O)O)C[C@H]1OC(=O)/C=C/c1ccc(O)c(O)c1`, the “activity change, negative = inhibition” value was -7.53%.

Another assay deals with Cytochrome P450 2D6 (Homo sapiens) (UniProt P10635). Put plainly: qHTS for inhibitors of CYP2D6 against the NCATS DSHEA and TCM libraries (AID 1919972). For activity change, negative = inhibition: % is set by controls: 0 for no effect and ±100 for the full control effect. Note: potency is the fitted concentration of half-maximal effect. To be noted: CYP2D6 enzymatic inhibition, luminescence qHTS; series mostly up to 34.1 µM; activity change, negative = inhibition: at the top concentration. In outline: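 CYP2D6 enzyme with pro-luciferin substrate in manufacturer buffer (typically 100 mM KPO4), preincubated 15 min RT with substances (most at 19.5 nM upward); NADPH regeneration system (1x) started 30–45 min RT reaction; P450-Glo luminescence read after 30 min; quinidine as intraplate control.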
Cytochrome P450 2D6 (Homo sapiens), sequence (P10635 whole entry, looked up): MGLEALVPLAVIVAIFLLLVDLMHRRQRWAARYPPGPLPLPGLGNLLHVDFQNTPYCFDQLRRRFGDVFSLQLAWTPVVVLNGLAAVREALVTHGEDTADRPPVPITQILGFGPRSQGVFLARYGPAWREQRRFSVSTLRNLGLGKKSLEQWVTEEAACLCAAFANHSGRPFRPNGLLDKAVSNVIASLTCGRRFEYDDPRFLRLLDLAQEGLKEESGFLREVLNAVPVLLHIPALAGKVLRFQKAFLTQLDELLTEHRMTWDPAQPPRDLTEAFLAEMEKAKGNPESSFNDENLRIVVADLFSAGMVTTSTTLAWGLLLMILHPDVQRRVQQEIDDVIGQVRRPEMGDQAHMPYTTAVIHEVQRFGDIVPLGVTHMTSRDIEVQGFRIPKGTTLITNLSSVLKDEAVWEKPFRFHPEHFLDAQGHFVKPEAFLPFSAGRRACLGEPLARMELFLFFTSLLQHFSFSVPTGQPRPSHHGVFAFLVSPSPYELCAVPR
Turning to `O=C(/C=C/c1ccc(O)c2c1[C@H](C(=O)O)[C@@H](c1ccc(O)c(O)c1)O2)O[C@H](Cc1ccc(O)c(O)c1)C(=O)O`, the “activity change, negative = inhibition” value is -3.67%.

As to `O=C(/C=C/c1ccc(O)c(O)c1)O[C@@H]1CC(O)(C(=O)O)C[C@@H](OC(=O)/C=C/c2ccc(O)c(O)c2)C1O` (some centres not stated), the “activity change, negative = inhibition” value is 0.532%.

As for `COc1cc(-c2oc3cc(O)cc(O)c3c(=O)c2O)ccc1O`, the Potency is 4.47 µM (active).

For the molecule `O=C(/C=C/c1ccc(O)c(O)c1)O[C@H]1[C@H](O)C[C@](O)(C(=O)O)C[C@H]1OC(=O)/C=C/c1ccc(O)c(O)c1`, the “activity change, negative = inhibition” value was -2.82%.

For `O=c1c(O[C@@H]2O[C@H](CO)[C@H](O)[C@H](O)[C@H]2O)c(-c2ccc(O)c(O)c2)oc2cc(O)cc(O)c12`, the “activity change, negative = inhibition” value was 0.638%.

These data come from PubChem BioAssay (NCATS).
